In PubChem BioAssay (NCI) one finds growth inhibition data, which are given here for eight compounds.

The panel holds about 79,000 compounds, 15% with a hit somewhere; the sample as a whole holds those more often. A number with no mark means an inactive call. The source made the active and inactive calls. No stated cut-off is given here; in the data, active means growth inhibition above about 70%; inactive means the rest.

The test in a line: NCI Yeast Anticancer Drug Screen. Data for the rad52 strain (AID 147).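 Further: 0% = growth of vehicle-treated control cultures.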 The settings on record: S. cerevisiae rad52 mutant growth inhibition, hits give high values. The procedure: Growth inhibition of yeast strains with defined genetic alterations is measured as a screen for potential anti-cancer activity. Selected strains with alterations in DNA damage repair or cell cycle control were exposed to compounds and growth inhibition was measured relative to vehicle treated controls. The strain used in this assay is rad52

In the case of `NC(N)=NC(N)=Nc1ccccc1` (tested in a mixture with another compound), the growth inhibition by setting is: (at 1.2 µM) -3%; (at 3.7 µM) -5%; (at 11.0 µM) -7%; (at 33.0 µM) 2%; (at 100.0 µM) 48%.

For `CN(N=O)C(=O)Nc1ccc(C(=O)O)cc1`, the growth inhibition by setting is: (at 1.2 µM) 1%; (at 3.7 µM) 3%; (at 11.0 µM) 8%; (at 33.0 µM) 29%; (at 100.0 µM) 62%.

For `CCCCCCCCCCCCCCCCCCNC(=S)/N=C/c1c(O)c2ccccc2[nH]c1=O`, the growth inhibition by setting is: (at 1.2 µM) 7%; (at 3.7 µM) 4%; (at 11.0 µM) 16%; (at 33.0 µM) 11%; (at 100.0 µM) 12%.

With `CCCN=Cc1cc(Cc2ccc(O)c(C=NCCC)c2)ccc1O`, the growth inhibition is 70% (active) (at 1.2 µM); 95% (active) (at 3.7 µM); 98% (active) (at 11.0 µM); 98% (active) (at 33.0 µM); 97% (active) (at 100.0 µM).

As to `O=S1(=O)CCC2=CC(C(F)(F)F)=CC(C(F)(F)F)=CN21`, the growth inhibition by setting is: (at 1.2 µM) 26%; (at 3.7 µM) 42%; (at 11.0 µM) 71% (active); (at 33.0 µM) 89% (active); (at 100.0 µM) 98% (active).

As to `C/C(=N\OCC(O)CNCCSCc1ccccc1)c1ccccc1Cl` (stereo not given), the growth inhibition by setting is: (at 1.2 µM) 2%; (at 3.7 µM) 5%; (at 11.0 µM) 26%; (at 33.0 µM) 45%; (at 100.0 µM) 80% (active).

With `CCN1CCC(O)(c2ccc(Oc3ccc(C)cc3)cc2)C(C(=O)c2ccc(Oc3ccc(C)cc3)cc2)C1` (stereo not given), the growth inhibition (at 1.2 µM) is -28%; the growth inhibition (at 3.7 µM) is -32%; the growth inhibition (at 11.0 µM) was 96% (active); the growth inhibition (at 33.0 µM) is 95% (active); the growth inhibition (at 100.0 µM) was 93% (active).

Regarding `CCCCS(=O)(=O)Nc1ccc(Nc2c3ccccc3nc3ccccc23)c(OC)c1`, the growth inhibition (at 1.2 µM) was 54%; the growth inhibition (at 3.7 µM) was 80% (active); the growth inhibition (at 11.0 µM) was 90% (active); the growth inhibition (at 33.0 µM) is 93% (active); the growth inhibition (at 100.0 µM) is 96% (active).
